Records with an inconclusive call do not appear. Where a call stands in place of a potency, no number is given. Calls of active or inactive are those of the source. Calls come from the whole dose curve; as a rule, active = well fitted inhibition curve with a large enough effect; inconclusive = small, poorly fitted or top-dose-only effect; inactive = flat fitted curve, though single readings scatter.
Potency is the fitted concentration of half-maximal effect.

Tested on in the first experiment: not listed separately
Put plainly: Drug repurposing screens with cells derived from glioblastoma tumor samples (AID 1345199). Note: nearly all actives have a fitted effect of over 40% in size. The note with it: GBM patient neurospheres viability, ATP luminescence, 48 h; tumour line B. The essentials:
(§1)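 Four patient lines of CD133+ GBM neurospheres were screened at several concentrations; hits were retested in those lines plus three slower-growing GBM lines, using 48-hour treatment and ATP-based viability.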
With `Oc1c(I)cc(Cl)c2cccnc12`, the Potency is 17.8 µM (active). Same read-out and setting: then `C[n+]1c2cc(N)ccc2cc2ccc(N)cc21` (tested in a mixture with another compound), with 11.2 µM (active). Regarding `O=C(N/N=C/c1ccccc1O)c1ccncc1`, the Potency is 17.8 µM (active).

The experiment is the same for the next values; noted with them: GBM patient neurospheres viability, ATP luminescence, 48 h; tumour line D.
Regarding `C#C[C@]1(OC(C)=O)CC[C@H]2[C@@H]3CCC4=C[C@@H](OC(C)=O)CC[C@@H]4[C@H]3CC[C@@]21C`, the Potency was 17.8 µM (active). Same read-out and setting: then `c1ccc(-c2ccc(C(c3ccccc3)n3ccnc3)cc2)cc1` (stereo not drawn), with 11.2 µM (active); and `C[n+]1c2cc(N)ccc2cc2ccc(N)cc21` (tested in a mixture with another compound), with 5.01 µM (active). For `O=C(CCCN1CCC(O)(c2ccc(Br)cc2)CC1)c1ccc(F)cc1`, the Potency was 8.91 µM (active).

The subject of a further experiment is astro (control astrocytes). The experiment is described as above. The settings on record: viability, ATP luminescence, 48 h; series mostly up to 45.9 µM. The essentials:
as §1
`CN=C(NC#N)NCCSCc1csc(N=C(N)N)n1`: the Potency result is “inactive”. The same measure, in the same setting: then `CCCCOc1ccc(C(=O)CCN2CCCCC2)cc1`, with “inactive”. In the case of `COc1c2occc2c(OC)c2c(=O)cc(C)oc12`, the Potency result was “inactive”. Still for that read-out and setting: then `C#C[C@]1(OC(C)=O)CC[C@H]2[C@@H]3CCC4=C[C@@H](OC(C)=O)CC[C@@H]4[C@H]3CC[C@@]21C`, with “inactive”. On the same count and under the same terms, then `COc1cccc2c1C(=O)c1c(O)c3c(c(O)c1C2=O)C[C@@](O)(C(C)=O)C[C@@H]3O[C@H]1C[C@H](N)[C@H](O)[C@H](C)O1`, with 1.12 µM (active). For the compound `COCc1c(C(C)C)nc(C(C)C)c(/C=C/[C@@H](O)C[C@@H](O)CC(=O)O)c1-c1ccc(F)cc1`, the Potency is 0.1 µM (active).

Regarding `COc1ccc(OC)c(C(O)CNC(=O)CN)c1` (stereo not drawn), the Potency result was “inactive”. Same read-out and setting: then `CC(C)(C(=O)c1cccnc1)c1cccnc1`, with “inactive”; and `O=c1c(-c2ccccc2)c1-c1ccccc1`, with 12.6 µM (active); and `C[C@]12CCC(=O)C=C1[C@@H]1C[C@@H]1[C@H]1[C@@H]3[C@@H]4C[C@@H]4[C@@]4(CCC(=O)O4)[C@@]3(C)CC[C@@H]12`, with “inactive”. The same measure, in the same setting: then `CCCCCCCCCCCCCCCCOP(=O)([O-])OCC[N+](C)(C)C`, with “inactive”; and `CN(C)C(=S)SC(=S)N(C)C`, with “inactive”. On the same count and under the same terms, then `CN1CCN(CCCN2c3ccccc3Sc3ccc(S(=O)(=O)N(C)C)cc32)CC1`, with “inactive”; and `O=C1[C@H]2CCCC[C@H]2C(=O)N1CCCCN1CCN(c2nsc3ccccc23)CC1`, with “inactive”. As for `C[C@H](O)C(=O)Nc1c(I)c(C(=O)NC(CO)CO)c(I)c(C(=O)NC(CO)CO)c1I`, the Potency result was “inactive”. Still for that read-out and setting: then `Cc1c(C)n(CCN(C)C)c2ccc(C(=O)OCCN(C)C)cc12`, with “inactive”; and `O=C(N/N=C/c1ccccc1O)c1ccncc1`, with “inactive”; and `CN(C/C=C/c1ccccc1)Cc1cccc2ccccc12`, with “inactive”. On the same count and under the same terms, then `COc1cc2c(cc1OC)C(=O)C(CC1CCN(Cc3ccccc3)CC1)C2` (stereo not drawn), with “inactive”; and `c1ccc(OCc2ccc(CCCN3CCOCC3)cc2)cc1`, with “inactive”; and `Cc1cccn2c(=O)c(-c3nnn[nH]3)cnc12`, with “inactive”. The same measure, in the same setting: then `CC(=O)N(O)CCCCCNC(=O)CCC(=O)N(O)CCCCCNC(=O)CCC(=O)N(O)CCCCCN`, with “inactive”; and `CCCCCCCCCCCCCCCC[N+](C)(C)CC`, with 5.62 µM (active). As to `O=C(CCCN1CCC(O)(c2ccc(Br)cc2)CC1)c1ccc(F)cc1`, the Potency result is “inactive”. Still for that read-out and setting: then `CCOc1ccc2nc3cc(N)ccc3c(N)c2c1`, with “inactive”; and `CCC(C(=O)OCCN(CC)CC)c1ccccc1` (stereo not drawn), with “inactive”.

Source of the values: PubChem BioAssay (NCATS).
